Screening data as filed in PubChem.
Shown are actives, neighbours in structure and some others; about 21% of the full set was active somewhere.
Pf growth 96h: P. falciparum growth inhibition at 96 hours | P. falciparum luciferase reporter growth, 96 h | Potency, µM (titrated, usually from 28.7 µM), inactives show at the top dose activity change, negative = inhibition, hits mostly inhibitors | 320,000 tested, 6.9% active; further: potency means the concentration at half of the fitted maximal effect; on the % scale 0 is the no-effect control and ±100 the full control effect
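P. falciparum expressing integrated firefly luciferase, in erythrocytes at 2% hematocrit, 0.05% parasitemia, incubated with compounds 96 h at 37 C, 5% CO2. Growth inhibition read as loss of luminescence; two-generation exposure targets delayed-death apicoplast inhibitors.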
Pf growth 48h: P. falciparum growth inhibition at 48 hours (one generation); P. falciparum luciferase growth in erythrocytes, 48 h; Potency, µM (doses to about 28.7 µM), for inactives: top-dose activity change, negative = inhibition, actives largely listed as inhibitors; 310,000 tested, 5.9% active; AID 504832; further: potency means the concentration at half of the fitted maximal effect; on the % scale 0 is the no-effect control and ±100 the full control effect
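Compounds are pin-transferred into medium, infected erythrocytes (2% hematocrit, 0.1% parasitemia final) are added, and plates sit one parasite generation at 37 C in 5% CO2. Detection reagent is then added and luminescence measured.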
CHX counter: affects cycloheximide protein synthesis inhibition readout, counter-screen | 300,000 tested, 12% active | max response, % | AID 2314 | cell reporter, cycloheximide protein synthesis inhibition counterscreen; in the data active means max response mostly above about 13%, no sharp cut-off; inactive means mostly below about 14%; further: read at 38.3 µM for the half of the compounds with a filed dose; 0% is about no effect
Shiga toxin inh: inhibitors of Shiga toxin in Vero cells | inhibition, % at 38.7 µM | Vero cells, Shiga toxin protein synthesis inhibition reporter | 290,000 tested, 9.2% active; in the data active means inhibition mostly above about 28%, no sharp cut-off; inactive means mostly below about 43%; further: 0% is about no effect
The depositor's hits bear a star; i = inactive; ? = inconclusive; / = no result shown; [ ] = remark or other dose. Unless noted, the call rests on the fitted dose curve; in most records, active means well fitted inhibition curve with a large enough effect; inconclusive means small, poorly fitted or top-dose-only effect, or another doubt; inactive means no such curve, though single readings can be large or run the other way.

SMILES	Pf growth 96h	Pf growth 48h	CHX counter	Shiga toxin inh
COc1cccc(/C=N/Nc2nc(C)cc(=O)[nH]2)c1OC	-5%	48%	21*	45*
Cc1cc(N/N=C/c2ccccc2Br)nc2ccccc12	-88%	?	42*	75*
Cc1[nH]c2c(C)cccc2c1CCNC(=O)c1ccc2c(c1[N+](=O)[O-])C(=O)c1ccccc1C2=O	?	12µM*	2	29
CCN(CC)S(=O)(=O)c1ccc(C(=O)Oc2cc(C)[nH]c(=O)c2[N+](=O)[O-])cc1	12%	5%	-4	-13
CC(=O)Nc1ccc(S(=O)(=O)Nc2nc3ccc(C)cc3s2)cc1	26%	30%	-4	-7
COc1ccc(NC(C)=O)cc1NC(=O)C1CCCN1C(=O)c1cccs1 (stereo not drawn)	-3%	-28%	/	/
COc1ccccc1C(CC(=O)O)NS(=O)(=O)c1ccc2c(c1)N(C(C)=O)CC(C)O2 (stereo not drawn)	?	3%	1	-3
O=C(NC1CCN(S(=O)(=O)c2ccccc2)CC1)C1CCCCC1	-21%	16%	-4	-4
Nc1ccc(-n2cnc3cc([N+](=O)[O-])ccc32)cc1	34%	54%	18*	97*
CSc1ccc(/C=C/C(=O)c2ccc(O)cc2)cc1	?	21%	44*	91*
COc1cccc(C2Nc3ccc4ccccc4c3C3=C2C(=O)CCC3)c1O (stereo not drawn)	35%	?	7	-4
CC(=O)Nc1c2c(nn1-c1ccc(Cl)cc1)CSC2	32%	30%	-7	-9
COc1cc(/C=C2\SC(=S)N(Nc3ncc(C(F)(F)F)cc3Cl)C2=O)ccc1O	?	/	14*	29
CC(C)C(=O)Nc1cccc(C(=O)Nc2nnc(C(C)C)s2)c1	-29%	356%	42*	92*
COCCOC(=O)C1=C(C)NC(C)=C(C(=O)OCCOC)C1/C=C/c1ccccc1OC	9.3µM*	?	-1	-9
COC(=O)Cc1ccc(NC(=O)c2ccc(C(C)(C)C)cc2)cc1	?	/	1	-6
Cc1c(Cl)cccc1NC(=O)CSc1nccn1C	?	4%	1	-5
COc1cc(CCC(O)CC(=O)CCc2ccccc2)ccc1O (stereo not drawn)	0%	33%	-1	0
O=C(Nc1ccccc1)c1cccnc1NCCc1ccccc1	?	-13%	8	12
CCOC(=O)C1=C(C)NC(C)=C(C(=O)OCC)C1c1ccc(O)cc1	/	-19%	-1	4
COc1ccc(C2Nc3ccccc3C(=O)N2c2ccccc2)cc1CN1CCOCC1 (stereo not drawn)	?	-2%	11	11
CCOC(=O)c1sc(NC(=O)C(CC)OC(=O)c2ccco2)nc1C (stereo not drawn)	36%	-2%	16*	13
CCOC(=O)Cc1nn(C)c(=O)c2ccccc12	5.2µM*	9%	1	-8
CNC1C(O)C(OC2C(N)CC(N)C(OC3OC(CN)=CCC3N)C2O)OCC1(C)O (stereo not drawn)	-16%	-5%	/	/
CC(=O)n1cc([C@H]2C=C(C(=O)Nc3ccccc3)O[C@@H](OCc3ccc(CO)cc3)C2)c2ccccc21	12µM*	8.3µM*	-1	7
SMILES	Pf growth 96h	Pf growth 48h	CHX counter	Shiga toxin inh
O=C(N/N=C/c1ccc(-c2ccc([N+](=O)[O-])cc2)o1)C(O)c1ccccc1 (stereo not drawn)	-5%	-2%	0	13
Cc1ccc(/C=N/Nc2ccc(Cl)c(C(=O)O)c2)s1	i	302%	104*	150*
Cc1ccccc1C(=O)NC(=S)Nc1cccc(NC(=O)C(C)C)c1	23%	14%	27*	42
CC(C)(C)n1ncc2c(=O)n(CC(=O)N3CCCC3)cnc21	18%	-3%	8	-7
Cc1ccc(C)c(CN2CCC(CNC(=O)Nc3ccc(Cl)cc3)CC2)c1	?	7%[0.00184 µM]	31	27
CCN(Cc1cnn(C)c1)Cc1nc(C(c2ccccc2)c2ccccc2)no1	30%	?	-1	-6
COc1cccc(/C=N/Nc2ccccc2C(=O)O)c1O	25%	195%	47*	64*
CCCCC(CC)CCC(CC(C)C)OS(=O)(=O)O (stereo not drawn)	14%	-6%	/	/
O=C(O)CCC(CP(=O)(O)O)C(=O)O (stereo not drawn)	/	/	-4	-6
COC(=O)C1=C(C)N(c2ccc(C)c(C)c2)/C(=C/c2ccc(O)cc2)C1=O	-20%	?	10	-9
COc1cccc(C(=O)Nc2ccc3[nH]ncc3c2)c1OC	323%	34%	32*	71*
O=C(N=C1c2ccccc2CN1c1ccc(F)c(Cl)c1)c1cccnc1Cl	?	-66%	70*	77*
Cc1ccccc1NS(=O)(=O)c1cc(OCC(N)=O)c(C)cc1Cl	10µM*	55%	-1	-6
Cn1c(C(=O)N2CCN(c3ccc(F)cc3)CC2)cc2ccccc21	?	?	6	8
N/C(=N\c1nc2ccccc2o1)NC(=O)/C=C/c1ccccc1	30%	13%	0	-7
CC[C@H](C)[C@H](NC(=O)[C@H](Cc1ccc(O)cc1)NC(=O)[C@H](Cc1cnc[nH]1)NC(=O)[C@H](CCCNC(=N)N)NC(=O)[C@H](CC(C)C)NC(=O)[C@H](C)NC(=O)[C@H](CO)NC(=O)[C@H](Cc1ccc(O)cc1)NC(=O)[C@H](Cc1ccc(O)cc1)NC(=O)[C@H](CCCNC(=N)N)NC(=O)[C@H](C)NC(=O)[C@H](CCSC)NC(=O)[C@H](CC(=O)O)NC(=O)[C@H](CCC(=O)O)NC(=O)[C@H](C)NC(=O)[C@@H]1CCCN1C(=O)[C@H](C)NC(=O)[C@H](CC(=O)O)NC(=O)[C@H](CCC(=O)O)NC(=O)CNC(=O)[C@@H]1CCCN1C(=O)[C@H](CC(N)=O)NC(=O)[C@H](CC(=O)O)NC(=O)[C@@H]1CCCN1C(=O)[C@H](CCCCN)NC(=O)[C@H](CO)NC(=O)[C@@H]1CCCN1C(=O)[C@@H](N)Cc1ccc(O)cc1)C(=O)N[C@@H](CC(N)=O)C(=O)N[C@@H](CC(C)C)C(=O)N[C@@H](CC(C)C)C(=O)N[C@H](C(=O)N[C@@H](CCCNC(=N)N)C(=O)N1CCC[C@H]1C(=O)N[C@@H](CCCNC(=N)N)C(=O)N[C@@H](Cc1ccc(O)cc1)C(N)=O)[C@@H](C)O	/	/	8	17
CC(C)(C)c1ccc(C(=O)NNC(=O)c2ccccc2Br)cc1	37%	30%	31*	31
Cc1ccc(C(=O)N/N=C/C=C/c2ccccc2)o1	280%	-28%	22	119*
C=CCn1c(SCc2cc(=O)n3cc(C)ccc3n2)nnc1-c1ccc(F)cc1	5.2µM*	-27%	7	-3
CC(C)NC(=O)CN1CCC(c2nc3ccccc3[nH]2)CC1	4%	21%	1	14
